From PubChem
Hits are enriched below; roughly 3.4% of the tested compounds scored in any of these assays.
HSP90 refold inh – HSP90 inhibitors, primary screen, cell lysate, luminescence | Heat shock protein HSP 90 (rabbit reticulocyte lysate; luciferase refolding) | 290,000 tested, 0.91% active | Rabbit reticulocyte lysate, luciferase refolding luminescence, 3 h | inhibition, % at 5.6 µM | AID 1789, 2009;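 active = inhibition above the screen-wide mean plus 3 SD, computed separately per campaign, cut at about 16% in these data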;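 also: inhibitors lower the luminescence because luciferase stays unfolded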
PG9 Ab binder – binders of HIV-1 gp120 antibody PG9, primary screen, biochemical, TR-FRET. HIV-1 gp120 / PG9 antibody interaction. TR-FRET gp120-PG9 antibody binding. inhibition, % at 6.7 µM. 360,000 tested, 0.43% active. AID 624416, 2012; in the data active = inhibition above about 8.5%
AI-2 QS modul – Vibrio harveyi AI-2 quorum sensing modulators, primary screen, JMH597 strain, luminescence/OD600 ratio; Vibrio harveyi JMH597 AI-2 luminescence/OD600 ratio, 9 h; hits give low values; strain lacks LuxN and CqsS sensors; 0 = neutral-control median; activity change, % at 7.5 µM; 300,000 tested, 0.4% active; in the data active = activity change below about -75%, passing the limit was not always enough;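 also: luminescence divided by OD600 gain over 9 h not by final OD600 alone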
HSF1 inh – HSF1 inhibitors in luciferase reporter cells, primary screen, cell-based, NIH3T3, luminescence; AID 2098, 2009; activity change, negative = inhibition, % at 7.5 µM (by protocol); NIH3T3-HGL HSE-luciferase, MG132-induced, luminescence 8 h; hits give low values; 300,000 tested, 0.77% active;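 active = more than half of replicate wells show activity change below -50%, luminescence cut by over half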;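 also: luciferase reports HSF-1 transcriptional activity via heat shock element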
SMARCA2 act – SMARCA2 (BRM) function activators, primary screen, cell-based, luminescence, high throughput; activation, % at 9.1 µM; 370,000 tested, 1% active; AID 652017, 2013; MG213 cells, MMTV-luciferase reporter, dexamethasone, overnight; in the data active = activation above about 7.8%
GAA850 FXN act – FXN promoter activators, primary screen, cell-based, luciferase luminescence, HEK293 lucGAA850; HEK293 lucGAA850 FXN promoter luciferase reporter, 24 h; percent of 10 µM SAHA response; activation, % at 6 µM; 360,000 tested, 0.56% active; AID 540364, 2011;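 active = activation above the average of all compounds screened plus 3 SD, cutoff fixed separately per campaign, cut at about 7.5% in these data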
PG9 bind confirm – binders of anti-gp120 antibody PG9, confirmation, biochemical, TR-FRET. shares compounds with PG9 Ab binder. TR-FRET PG9 antibody binding. inhibition, % at 6.7 µM. 1,500 tested, 90% active. AID 651571, 2012; in the data active = inhibition above about 9%
PGV04 counter – binders of control antibody PGV04, counter-screen for PG9 antibody binder project, biochemical, TR-FRET, distinct HIV envelope site; shares compounds with PG9 Ab binder; TR-FRET PGV04 antibody-gp120 binding; inhibition, % at 6.7 µM; 1,500 tested, 95% active; AID 651604, 2012; in the data active = inhibition above about 9.5%
Large screens that a line does not name were inactive (follow-up assays come after a bar, where shown).

CSCc1cc(C(=O)NC2CC2)c(N)s1	none (no result: HSP90 refold inh, AI-2 QS modul, HSF1 inh, GAA850 FXN act)
COC(=O)c1cc(NC(=O)c2ccc(-c3ccccc3)cc2)ccc1Cl	PG9 Ab binder 10 | PG9 bind confirm 13 | PGV04 counter 22
COc1ccc(C(=O)/C=C(\Nc2ccc(F)cc2)c2ccc(OC)cc2OC)c(OC)c1	none (no result: HSP90 refold inh, PG9 Ab binder, AI-2 QS modul, HSF1 inh, GAA850 FXN act)
CN(CC(=O)Nc1ccc(F)cc1)C(=O)CCc1nc2sc3c(c2c(=O)[nH]1)CCCC3	PG9 Ab binder 15 (no result: HSP90 refold inh) | PG9 bind confirm 13 | PGV04 counter 31
CCCCC1=CC2=C(c3ccco3)C(=O)C(C)(OC(=O)c3ccc(OC)cc3)C(=O)C2=CN1C1CC1 (configuration not stated)	PG9 Ab binder 12 (no result: HSP90 refold inh) | PG9 bind confirm 22 | PGV04 counter 29
O=C(CCn1c(=O)c2ccccc2n(Cc2ccccc2)c1=O)NCc1ccc2c(c1)OCO2	PG9 Ab binder 13 | PG9 bind confirm 24 | PGV04 counter 42
COc1cccc(CC(=O)n2nc(N)c3cc4ccc(OC)cc4nc32)c1	none
CCCCOCCCNC(=O)C[C@H]1C[C@@]2(C(=O)OCC)CCCC3=C2N(CCC3)C1=O	none (no result: HSP90 refold inh, PG9 Ab binder, AI-2 QS modul, HSF1 inh, GAA850 FXN act)
CCC1(CC)Cc2ccccc2-c2[nH]c(=S)[nH]c(=O)c21	PG9 Ab binder 17 (no result: HSP90 refold inh) | PG9 bind confirm inactive | PGV04 counter inactive
CC1=NOC(=O)/C1=C\c1ccc(-c2ccccc2Br)o1	PG9 Ab binder 14 | PG9 bind confirm 30 | PGV04 counter 54
COc1ccc(Cc2nnc(SCC(=O)c3ccc4c(c3)NC(=O)CO4)o2)cc1	PG9 Ab binder 9.3 (no result: HSP90 refold inh) | PG9 bind confirm 13 | PGV04 counter 30
O=C(Nc1ccc2c(c1)C(=O)NC2=O)c1cc(Cl)ccc1Cl	PG9 Ab binder 9.5 | PG9 bind confirm 10 | PGV04 counter 15
O=C(NC1=N[C@@]2(C=C3CCCCC3n3c(=O)n(-c4ccccc4)c(=O)n32)[C@H](Cc2ccccc2)N1Cc1ccccc1)c1ccccc1 (some centres not stated)	none (no result: HSP90 refold inh, PG9 Ab binder, AI-2 QS modul, HSF1 inh, GAA850 FXN act)
Cc1ccc(OCCn2c(NC(=O)c3ccco3)nc3ccccc32)cc1	PG9 Ab binder 19 | PG9 bind confirm 17 | PGV04 counter 25
O=C(CNC(=O)c1ccc(Br)cc1)c1ccc(Br)cc1	PG9 Ab binder 11 | PG9 bind confirm 18 | PGV04 counter 26
Cc1ccc(-c2nc3cccnc3s2)cc1NC(=O)C1c2ccccc2Oc2ccccc21	PG9 Ab binder 19 | PG9 bind confirm 30 | PGV04 counter 63
O=C(C1=C(O)C(=O)N(CC2CCCO2)C1c1ccc(Cl)cc1Cl)c1ccco1 (configuration not stated)	PG9 Ab binder 11 | PG9 bind confirm 19 | PGV04 counter 23
COc1cccc(CNC(=O)CCCn2c(=S)[nH]c3cc4c(cc3c2=O)OCO4)c1	PG9 Ab binder 28 | PG9 bind confirm 15 | PGV04 counter 23
COc1ccc(C(=O)Nc2ccc(NC(=O)c3cc(OC)c(OC)c(OC)c3)cn2)cc1	PG9 Ab binder 20 | PG9 bind confirm 15 | PGV04 counter 20
COC(=O)Cc1nnn2c1[C@@H](C)[C@@H](c1ccccc1Br)O[C@@H](C)C2	none (no result: HSP90 refold inh, AI-2 QS modul, HSF1 inh, GAA850 FXN act)
COc1ccc2nc(SCC(=O)NC3CCCC3)c(C)cc2c1	PG9 Ab binder 34 | PG9 bind confirm 26 | PGV04 counter 33
CC(Oc1ccc2c3c(c(=O)oc2c1)CCC3)C(=O)NCCCn1ccnc1 (configuration not stated)	none
CN(c1ccc(F)cc1)S(=O)(=O)c1ccc2[nH]cc(C(=O)O)c(=O)c2c1	PG9 Ab binder 9.6 (no result: AI-2 QS modul, HSF1 inh) | PG9 bind confirm 16 | PGV04 counter 19
Cc1ccc(N=Nc2ccc(O)c3ncccc23)cc1	none
Cc1ccc(NC(=O)C2CCCN(S(=O)(=O)c3ccc4[nH]c(=O)ccc4c3)C2)nc1 (configuration not stated)	none
CC1(C)CC(=O)C=C(c2ccccc2F)C1=O	none (no result: HSP90 refold inh, AI-2 QS modul, HSF1 inh, GAA850 FXN act)
COCCN(CCOC)C(=O)c1c[nH]c2ccc(S(=O)(=O)N(C)c3ccc(F)cc3)cc2c1=O	PG9 Ab binder 9.6 | PG9 bind confirm 11 | PGV04 counter 12
O=c1oc(-c2ccccc2F)nc2c1cnn2-c1ccccc1	PG9 Ab binder 20 | PG9 bind confirm 49 | PGV04 counter 58
N#Cc1ccc(Cn2nnc(-c3ccc(N4CCOCC4)cc3)n2)cc1	none (no result: HSP90 refold inh, PG9 Ab binder, AI-2 QS modul, HSF1 inh, GAA850 FXN act)
Cc1ccc(Cc2c(-c3cccc(Br)c3)nc3c(C)cc(Br)cn23)cc1	none (no result: HSP90 refold inh, AI-2 QS modul, HSF1 inh, GAA850 FXN act)
COCc1cc(C)nc(Nc2ccc(C)c(C)c2)c1C#N	PG9 Ab binder 31 | PG9 bind confirm 29 | PGV04 counter 46
O=C(Cn1cnc2ccccc2c1=O)N1CCN(Cc2ccc(F)cc2)CC1	none (no result: HSP90 refold inh, PG9 Ab binder, AI-2 QS modul, HSF1 inh, GAA850 FXN act)
CCCC(=O)Nc1ccc(C(=O)Nc2ccc([N+](=O)[O-])cc2OC)cc1	PG9 Ab binder 10 | PG9 bind confirm 9.5 | PGV04 counter 17
Oc1ccc(C[C@H]2CNC(=S)N2C[C@H]2CCCN2C[C@H](Cc2ccccc2)N2C[C@H](Cc3ccc(O)cc3)N(CCc3ccccc3)C2=S)cc1	none (no result: HSP90 refold inh, AI-2 QS modul, HSF1 inh, GAA850 FXN act)
CC1(C(=O)NCc2ccccc2)CN(S(C)(=O)=O)CC(=O)N1C1CC1 (configuration not stated)	none (no result: HSP90 refold inh, AI-2 QS modul, HSF1 inh, GAA850 FXN act)
COc1cc(SC)ccc1C(=O)Nc1ccon1	none
N/C(=N\c1nc(CSc2nc3ccccc3s2)cc(=O)[nH]1)Nc1ccc(F)cc1	PG9 Ab binder 9.3 | PG9 bind confirm 27 | PGV04 counter 40
CC(C)c1cc(C(C)C)c(S(=O)(=O)N2CCC(C(=O)NCc3cccs3)CC2)c(C(C)C)c1	none (no result: HSP90 refold inh, PG9 Ab binder, AI-2 QS modul, HSF1 inh, GAA850 FXN act)
O=c1[nH]n(-c2cccc3cccnc23)c(=O)c2ccccc12	none
Cc1cc(C(=O)Cn2nc(C(=O)O)c3ccccc3c2=O)c(C)n1-c1cccc(C(F)(F)F)c1	none
CC(=O)Nc1sc(C)c(C)c1C(=O)OCC(=O)Nc1ccc(S(N)(=O)=O)cc1	PG9 Ab binder 9.6 (no result: HSP90 refold inh, AI-2 QS modul, HSF1 inh) | PG9 bind confirm 13 | PGV04 counter 23
CCOC(=O)[C@@]12CCC3=C1N(CCC3)C(=O)[C@H](CC(=O)NCc1ccc(OC)c(OC)c1)C2	none (no result: HSP90 refold inh, PG9 Ab binder, AI-2 QS modul, HSF1 inh, GAA850 FXN act)
O=C(NCC1CCCO1)C(=O)N/N=C/c1ccc(O)c(Cl)c1 (configuration not stated)	none
